Bioassay records (PubChem)
Sampled rows, rich in hits. Any-hit rate of the full collection: about 7%.
DRD3 antagonist: blocks the human D3 dopamine receptor. P35462. D3R cells, DiscoveRx beta-arrestin luminescence, antagonist mode; stronger effect = lower value. max response, negative = inhibition, %. 2.5% of 360,000 active; in the data active = max response below about -50%; inconclusive = no clear call, values can overlap the other calls; also: % is scaled to controls: 0 for no effect and ±100 for the full control effect
Target sequence (P35462 whole entry, looked up): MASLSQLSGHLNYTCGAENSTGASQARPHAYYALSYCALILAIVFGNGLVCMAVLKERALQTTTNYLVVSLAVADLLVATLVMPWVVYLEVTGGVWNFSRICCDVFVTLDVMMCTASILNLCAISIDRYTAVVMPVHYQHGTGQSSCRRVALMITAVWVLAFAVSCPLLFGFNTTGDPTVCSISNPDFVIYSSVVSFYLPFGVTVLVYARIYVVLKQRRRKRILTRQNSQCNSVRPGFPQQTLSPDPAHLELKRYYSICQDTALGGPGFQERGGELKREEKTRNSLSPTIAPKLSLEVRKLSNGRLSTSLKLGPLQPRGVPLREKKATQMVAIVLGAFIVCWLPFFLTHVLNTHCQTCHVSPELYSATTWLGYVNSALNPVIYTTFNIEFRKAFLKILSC
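Cells expressing the human receptor were seeded at 1500 cells/well, incubated overnight at 37 degrees C in 5% CO2, then exposed to library compounds with dopamine controls for 90 minutes at 37 degrees C before luminescent detection.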
ATXN2 expr inh: inhibitors of ATXN2 expression; HEK-293 ATXN2-luciferase reporter, luminescence, 24 h; Potency, µM (titrated, usually from 57 µM), without a hit: at the highest dose activity change, negative = inhibition, usual class: inhibitors; 0.72% of 360,000 active; also: potency is read from the fitted curve at half-maximal effect; % is scaled to controls: 0 for no effect and ±100 for the full control effect; nearly all actives have a fitted effect of over 55% in size
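qHTS (up to 57 uM final) was run with 24 h compound exposure of reporter cells at 37 °C. Each well was multiplexed: SteadyGlo luminescence measured ATXN2-luciferase expression after a fluorogenic Gly-Phe-AFC viability readout (25 uM final).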
ATXN viability: viability counter-screen for ATXN expression inhibitors; S2 cells (HEK-293 line with an ATXN2-luciferase reporter) viability, CellTiter-Fluor protease fluorescence, 24 h; Potency, µM (doses to about 56.7 µM), usual class: cytotoxic; 0.49% of 400,000 active; AID 651635; also: potency is read from the fitted curve at half-maximal effect; nearly all actives have a fitted effect of over 40% in size
D3 ag: activates the human D3 dopamine receptor. P35462. D3R DiscoveRx beta-arrestin cells, luminescence, 90 min. 0.58% of 410,000 active. max activation, %; in the data active = max activation above about 30%; also: 0% is about no effect
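Agonist mode: compounds and dopamine controls were applied to plated cells for 90 min at 37 degrees C after an overnight attachment at 1500 cells/well. Luminescent read-out followed 30 - 60 minutes at room temperature with DiscoveRx detection reagent.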
IL1B secr inh: inflammasome signaling inhibition, IL-1 beta readout | THP-1 LPS/ATP IL-1B secretion, AlphaLISA, 16 h; stronger effect = lower value | activity change, % at 57.5 µM | 4.7% of 360,000 active | AID 743279; in the data active = activity change below about -50%; inconclusive = mostly about -30% to -49%; also: % is scaled to controls: 0 for no effect and ±100 for the full control effect
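Secreted IL-1B measured by AlphaLISA bead assay after 16 h compound exposure of THP-1 cells; compounds (final up to 57.5 uM) added 1 h before LPS (250 ng/mL) and ATP (1.25 mM) stimulation; lower signal means less secretion.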
Integrin act MD: activators of alpha7 integrin expression for muscular dystrophy | AID 624291 | 0.064% of 350,000 active | alpha7betagal myoblasts, beta-gal FDG fluorescence, 48 h | Potency, µM (doses to about 38.3 µM), for inactives: top-dose activation, usual class: activators;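 also: potency is read from the fitted curve at half-maximal effect; 100% = response of the positive control SU9516; nearly all actives have a fitted effect of over 60% in size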
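alpha7betagal+/- myoblasts (passage 13, 250/well) treated 48 h at 37C with compounds at 1:260 dilution of DMSO stock. Lysed, then beta-galactosidase activity read as FDG fluorescence (ex 480/em 540) after 30 min, with pre-read for autofluorescence.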
Numbers without * were called inactive; i = inactive; ? = inconclusive; · = no result shown. Unless noted, calls follow the shape of the dose curve; as a rule, active = well fitted curve in the direction sought with a large enough effect; inconclusive = small, poorly fitted or top-dose-only effect, or another doubt; inactive = no such curve, though single readings can be large; an effect the other way counts as inactive or inconclusive.

SMILES | DRD3 antagonist | ATXN2 expr inh | ATXN viability | D3 ag | IL1B secr inh | Integrin act MD
COc1ccc(-c2nc3c4ccccc4ccn3c2CN2CCCCC2)cc1OC | -3 | · | 32µM* | -11 | -13 | 10%
CCCCN(C)C(=O)c1nc2ccccn2c1CNCCCn1ncc2ccccc21 | -77* | -2% | i | -14 | 17 | -12%
COc1ccc(-c2noc(CCC(=O)NCCCN3CCC(C)CC3)n2)cc1 | 0 | -25% | ? | -23 | 18 | 0%
O=C(NCc1cccnc1)C(=O)c1c[nH]c2ccccc12 | 0 | 3% | i | -5 | 30 | -4%
COc1ccc(NC(=O)/C(Cl)=C(/Cl)S(=O)(=O)Cc2ccccc2)cn1 | -28 | 13µM* | 14µM* | -9 | -118* | -2%
CCC1CCCN1Cn1cnc2c([nH]c3ccc(OC)cc32)c1=O (stereo not given) | -73* | 6% | i | -8 | -13 | 8%
O=C(CSc1nc(-c2ccccc2)cn1-c1ccccc1F)Nc1ccc(F)cc1 | · | -38% | ? | -6 | · | ·
O=S(=O)(c1ccc(=S)[nH]c1)N1CCCCCC1 | 3 | · | · | 2 | 19 | 12%
CC(C)c1nc(SCC(=O)Nc2nc3c(s2)CCCC3)c2ccccc2n1 | 9 | ? | ? | 3 | -63* | -35%
O=c1c(-c2ccccc2)c(O)cc(-c2ccncc2)n1-c1ccc(Cl)cc1 | -16 | -31% | i | -3 | 1 | 8%
Oc1ccc(N=Nc2ccc3c(c2)OCCO3)c2ncccc12 | -66* | · | · | -24 | 115 | 9%
CCc1ccccc1NC(=O)NC1CC2CCC(C1)N2Cc1cccs1 (stereo not given) | -54* | -10% | i | -30 | -6 | 20%
O=C(COC(=O)c1ccccc1Nc1ccccc1)c1ccccc1 | 10 | 19% | i | 15 | -60* | 20%
CCCc1c(C(=O)NNc2ccccc2OC)cnn1-c1ccccc1 | -22 | 20% | i | -10 | -52* | -26%
Cc1ccc(-c2nnc(N3CCCCC3)c3ccccc23)cc1S(=O)(=O)N(C)C | 24 | ? | ? | 2 | -57* | -43%
Cc1ccc(-c2c(C#N)c(N)nc3c2CCCCC3)o1 | 5 | 9% | i | -9 | 16 | -2%
CCN1CCN(C(CCc2ccccc2)C(=O)NC2CCCCC2)CC1 (stereo not given) | -73* | 5% | i | -14 | 0 | ·
O=C(NNc1ccccc1[N+](=O)[O-])Nc1ccc(Cl)c(Cl)c1 | -7 | -23% | i | -6 | -93* | -7%
CSc1ccc(/C=C/C(=O)c2ccc(O)cc2)cc1 | ? | 17% | i | -19 | -79* | -34%
CCOC(=O)C1=C(C)NC2=C(C(=O)c3ccccc32)C1c1ccc([N+](=O)[O-])o1 (stereo not given) | -4 | 40% | i | 2 | -66* | -22%
Clc1cc(Br)ccc1OCCOCCN1CCOCC1 | -82* | 9% | i | -16 | -15 | -3%
Cc1ccccc1-c1nc(C(=O)NCC2CCCO2)cc2c1[nH]c1ccccc12 (stereo not given) | 19 | ? | ? | 9 | -51* | 23%
COC(=O)c1c(-c2ccc(S(C)(=O)=O)cc2)sc2ccc(OC)cc12 | 0 | -26% | ? | 22 | -15 | -36%
C[C@@H]1CCCCO[C@@H](CN(C)CC2CCCCC2)[C@@H](C)CN([C@H](C)CO)C(=O)c2cc(NS(=O)(=O)c3ccc(Cl)cc3)ccc2O1 | -5 | ? | · | -3 | ? | -57%
CCOc1ccc(OCCCC(=O)Nc2cc(S(=O)(=O)N3CCOCC3)ccc2N2CCOCC2)cc1 | -15 | -7% | i | -3 | 0 | -20%
O=C(/C=C/Sc1ccc(C(F)(F)F)cn1)c1ccccc1 | -69* | · | i | -16 | ? | -26%
CC1CCN(c2oc(-c3cccs3)nc2S(=O)(=O)c2ccccc2)CC1 | · | -1% | i | -8 | · | ·
